Data taken from PubChem BioAssay (NCATS).
Results filed as inconclusive are left out. A call without a number means that no potency is given here. Activity calls are given as the source filed them. Calls come from the whole dose curve; as a rule, active = well fitted cell-killing curve with a large enough effect; inconclusive = small, poorly fitted or top-dose-only effect; inactive = flat fitted curve, though single readings scatter.

Assay: Cell Viability - LYMP2-011 (AID 969); note: nearly all actives have a fitted effect of over 60% in size
Details: LYMP2-011 lymphoblastoid cells viability; series mostly up to 92.2 µM
Description: NIH Chemical Genomics Center [NCGC]
NIH Molecular Libraries Screening Centers Network [MLSCN]
National Institutes of Environmental Health Sciences [NIEHS]
National Toxicology Program [NTP]
We have developed a 1536-well cell-based assay for quantitative high throughput screening (qHTS) against a number of cell lines to determine in vitro cytotoxicity of small molecules. This particular assay uses a human lymphoblastoid cell line (LYMP2-011) purchased from Coriell Institute for Medical Research.
NCGC Assay Protocol Summary:
The CellTiter-Glo luminescent cell viability assay (Promega) is a homogeneous method to measure the number of viable cells in culture. The end point readout of this assay is based on quantitation of intracellular ATP, an indicator of metabolic activity, using the luciferase reaction. Luciferase catalyzes the oxidation of beetle Luciferin to oxyluciferin and light in the presence of ATP. The luminescent signal is proportional to amount of ATP present.
Using the CellTiter-Glo luminescent cell viability assay, the amount of cellular ATP was measured in the lymphoblastoid cell line with complete culture medium following compound treatment for 24 hours. The assay was performed in opaque white Kalypsys 1536-well plates. In the screen, tetraoctylammonium bromide was used as positive control. Library compounds were measured for their ability to cause acute toxicity in the cell line, as reflected by a decrease in intracellular ATP levels, in a concentration-dependent manner. […] AC50 values were determined from concentration-response data modeled with the standard Hill equation.
qHTS protocol for CellTiter Glo lymphoblastoid cellular assay
[Step] [Parameter] [Value] [Description]
1. Reagent; 5 uL; 2500 lymphoblastoid cells/well
2. Time; 5 hr; 37 C incubation
4. Controls; 23 nL; Tetraoctylammonium bromide 6.4pM to 92 uM
5. Time; 24 hr; 37 C incubation
6. Reagent; 5 uL; CellTiter Glo reagent
7. Time; 30 min; Room Temperature
8. Detection; Luminescence; Viewlux plate reader
Keywords: cell viability, cytotoxicity, lymphoblastoid cell line, luminescence, NTPHTS, NTPHTS_NCGC, NIEHS, DSSTox, MLSMR, MLSCN, NIH Roadmap, qHTS, NCGC

Row | SMILES | Potency
1 | Cc1cccc(C)c1 | inactive
2 | CC(=O)OCc1ccco1 | inactive
3 | FB(F)F | inactive
4 | C=CCCCC | inactive
5 | Cc1cccc2sc(N)nc12 | inactive
6 | OCCO | inactive
7 | CCCCCCC(=O)O | inactive
8 | CC(C)(c1cc(Br)c(OCC(Br)CBr)c(Br)c1)c1cc(Br)c(OCC(Br)CBr)c(Br)c1 (stereo not given) | inactive
9 | CCCCC(C=O)CC (stereo not given) | inactive
10 | CCOc1cccc(N)c1 | inactive
11 | CCCCCNCCCCC | inactive
12 | c1ccc2c(c1)Oc1ccccc1S2 | inactive
13 | Cc1cccc(C)c1[N+](=O)[O-] | inactive
14 | CC(C)(C)OCC1CO1 (stereo not given) | inactive
15 | O=C(Cl)c1cccc([N+](=O)[O-])c1 | inactive
16 | CCOc1cc(OCC)c(C(C)=O)cc1OCC | inactive
17 | COc1ccc(OC)cc1 | inactive
18 | CCC(C)(C)C | inactive
19 | O=[N+]([O-])c1ccccc1CCO | inactive
20 | CCCCCCC=O | inactive

Row | SMILES | Potency
21 | CC#N | inactive
22 | O=Cc1ccc(C(=O)O)cc1 | inactive
23 | CC(=O)c1cc(C)oc1C | inactive
24 | COc1cccc2sc(N)nc12 | inactive
25 | ClCCl | inactive
26 | Cc1ccc(C)cc1 | inactive
27 | C1CCC2OC2C1 (stereo not given) | inactive
28 | CC(=O)c1cccc([N+](=O)[O-])c1 | inactive
29 | CNc1ccccc1 | inactive
30 | CCC(C)(C)OC | inactive
31 | CC(C)C=O | inactive
32 | O=Cc1ccccc1Cl | inactive
33 | C=C(C)OC(C)=O | inactive
34 | CCOC(=O)C(C)C(C)=O (stereo not given) | inactive
35 | CC(=O)c1ccc([N+](=O)[O-])cc1 | inactive
36 | CCCCC(CC)COC(=O)CCCCC(=O)OCC(CC)CCCC (stereo not given) | inactive
37 | COc1cccc(N)c1 | inactive
38 | Cc1cccc2ccccc12 | inactive
39 | CCCCCCO | inactive
40 | CCCCN(CCO)CCCC | inactive
